In PubChem BioAssay AID999 (SRMLSC, 2007):
Unmarked numbers belong to inactive results. Calls of active or inactive are those of the source.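 How the source made its calls: active means viability at or below 21.59%, 3 SD under the median of tested compounds; inactive means the rest.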

Test: viability loss in PTEN-deleted cells – cell-based, validation, diverse DP compound set (AID 999);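 further: 100% = median luminescence of untreated cell control wells and 0% = no signal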
Conditions: HCT116 PTEN-null viability, CellTiter-Glo, 60 h; at 10 µM; stronger effect = lower value

| SMILES | viability |
| --- | --- |
| COc1ccc2cc([C@H](C)C(=O)O)ccc2c1 | 85.6% |
| C[C@]12CCC(=O)C=C1CC[C@@H]1[C@@H]2[C@@H](O)C[C@@]2(C)[C@H]1CC[C@]2(O)C(=O)CO | 99.2% |
| CC12CC3(O)OC(O1)C1(COC(=O)c4ccccc4)[C@@H]3CC21O[C@@H]1O[C@H](CO)[C@@H](O)[C@H](O)[C@H]1O | 95.3% |
| CNCCC(Oc1ccc(C(F)(F)F)cc1)c1ccccc1 (stereo unspecified) | 85.8% |
| O=C(O)c1cc([N+](=O)[O-])ccc1NCCCc1ccccc1 | 94.2% |
| Cc1c2oc3c(C)ccc(C(=O)N[C@@H]4C(=O)N[C@H](C(C)C)C(=O)N5CCC[C@H]5C(=O)N(C)CC(=O)N(C)[C@@H](C(C)C)C(=O)O[C@@H]4C)c3nc-2c(C(=O)N[C@@H]2C(=O)N[C@H](C(C)C)C(=O)N3CCC[C@H]3C(=O)N(C)CC(=O)N(C)[C@@H](C(C)C)C(=O)O[C@@H]2C)c(N)c1=O | 43.2% |
| COc1cc(-c2ccc(=O)[nH]n2)ccc1OC(F)F | 94.7% |
| CC[n+]1c(-c2ccccc2)c2cc(N)ccc2c2ccc(N)cc21 | 20.1% (active) |
| COc1ccc(CCN(C)CCCN2CCc3cc(OC)c(OC)cc3CC2=O)cc1OC | 97.1% |
| CC(C)CC(=O)N[C@H](C(=O)N[C@H](C(=O)N[C@@H](CC(C)C)[C@@H](O)CC(=O)N[C@@H](C)C(=O)N[C@@H](CC(C)C)[C@@H](O)CC(=O)O)C(C)C)C(C)C | 98.2% |
| COc1ccc(CC(N)C(=O)N[C@H]2[C@@H](O)[C@H](n3cnc4c(N(C)C)ncnc43)O[C@@H]2CO)cc1 (stereo partly specified) | 5.97% (active) |
| CC1(C)CCC[C@@](C)([C@H]2CC[C@]3(C)[C@@H]2[C@H](O)C[C@@H]2[C@@]4(C)CC[C@H](O)C(C)(C)[C@@H]4[C@@H](O)C[C@]23C)O1 | 100% |
| [O][C@H]1[C@@H](O)[C@@H](CO)O[C@@H](O[C@@H]2[C@@H]3OC[C@H]2O[C@H](O[C@@H]2[C@@H](O)[C@H](C[C@@H]4[C@@H]5OC[C@H]4O[CH][C@@H]5O)O[C@H](CO)[C@@H]2OS(=O)(=O)O)[C@@H]3OS(=O)(=O)O)[C@@H]1O | 100% |
| CC(C)NCC(O)COc1cccc2ccccc12 (stereo unspecified) | 89.1% |
| COc1ccc(Cl)cc1C(=O)NCCc1ccc(S(=O)(=O)NC(=O)NC2CCCCC2)cc1 | 107% |
| CC(C)C[C@@H](NC(=O)[C@@H](O)[C@H](N)Cc1ccccc1)C(=O)O | 94.5% |

| SMILES | viability |
| --- | --- |
| COc1ccc2cc1Oc1ccc(cc1)C[C@H]1c3c(cc4c(c3Oc3cc5c(cc3OC)CCN(C)[C@@H]5C2)OCO4)CCN1C | 37.8% |
| CCOC(=O)c1ncn2c1CN(C)C(=O)c1cc(F)ccc1-2 | 95.3% |
| COc1cc(CNC(=O)CCCC/C=C/C(C)C)ccc1O | 99.3% |
| CC(C)C[C@H]1C(=O)N2CCC[C@H]2[C@]2(O)O[C@](NC(=O)[C@@H]3C=C4c5cccc6[nH]c(Br)c(c56)C[C@H]4N(C)C3)(C(C)C)C(=O)N12 | 76.4% |
| O=c1c(-c2ccc(O)cc2)coc2cc(O)cc(O)c12 | 87.8% |
| CC(=O)[C@H]1[C@H](C#N)CC2C3CC=C4C[C@@H](O)CCC4(C)C3CCC21C (stereo partly specified) | 94.8% |
| Nc1nc2ncc(CNc3ccc(C(=O)NC(CCC(=O)O)C(=O)O)cc3)nc2c(=O)[nH]1 (stereo unspecified) | 99.5% |
| Cc1c(C)c2c(c(C)c1O)CCC(C)(COc1ccc(CC3SC(=O)NC3=O)cc1)O2 (stereo unspecified) | 79.8% |
| Nc1c2c(nc3ccccc13)CCCC2 | 107% |
| CC1(COc2ccc(CC3SC(=O)NC3=O)cc2)CCCCC1 (stereo unspecified) | 95.3% |
| CO[C@@H]1[C@@H](OC(N)=O)[C@@H](O)[C@H](Oc2ccc3c(O)c(NC(=O)c4ccc(O)c(CC=C(C)C)c4)c(=O)oc3c2C)OC1(C)C | 88% |
| CN=C(NC#N)NCCSCc1nc[nH]c1C | 99.4% |
| Cc1ccc2c(c1)C(=O)C1(O)CCN(c3ccccc3)C1=N2 (stereo unspecified) | 91.9% |
| O=c1[nH]c(=O)n(C2CCCO2)cc1F (stereo unspecified) | 101% |
| NC(=NCc1ccccc1)NC(=O)c1nc(Cl)c(N)nc1N | 77.3% |
